Experimental data reported in PubChem BioAssay (EPA / NIEHS).
Results filed as inconclusive are left out. The source made the active and inactive calls. The calls were made as follows: active = hit-call score of the fitted dose curve at least 0.9, where 1 is the maximum; inconclusive = response in the unintended direction; inactive = score below 0.9.

molecular target: rat Acetylcholinesterase (AChE), Ache (gene 83817) (UniProt P37136); assay: NVS_ENZ_rAChE: NovaScreen (NVS) Enzymatic Assay for rat Acetylcholinesterase (AChE) (AID 2283233)
How it was run: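 Rat brain membrane acetylcholinesterase activity measured colorimetrically 0.33 h after compound addition, loss of signal relative to DMSO. Primary screen in duplicate at 25 uM; actives re-run as concentration-response with 50 uM top concentration.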

Sequence of rat Acetylcholinesterase (AChE), Ache (gene 83817) (P37136 whole entry, looked up): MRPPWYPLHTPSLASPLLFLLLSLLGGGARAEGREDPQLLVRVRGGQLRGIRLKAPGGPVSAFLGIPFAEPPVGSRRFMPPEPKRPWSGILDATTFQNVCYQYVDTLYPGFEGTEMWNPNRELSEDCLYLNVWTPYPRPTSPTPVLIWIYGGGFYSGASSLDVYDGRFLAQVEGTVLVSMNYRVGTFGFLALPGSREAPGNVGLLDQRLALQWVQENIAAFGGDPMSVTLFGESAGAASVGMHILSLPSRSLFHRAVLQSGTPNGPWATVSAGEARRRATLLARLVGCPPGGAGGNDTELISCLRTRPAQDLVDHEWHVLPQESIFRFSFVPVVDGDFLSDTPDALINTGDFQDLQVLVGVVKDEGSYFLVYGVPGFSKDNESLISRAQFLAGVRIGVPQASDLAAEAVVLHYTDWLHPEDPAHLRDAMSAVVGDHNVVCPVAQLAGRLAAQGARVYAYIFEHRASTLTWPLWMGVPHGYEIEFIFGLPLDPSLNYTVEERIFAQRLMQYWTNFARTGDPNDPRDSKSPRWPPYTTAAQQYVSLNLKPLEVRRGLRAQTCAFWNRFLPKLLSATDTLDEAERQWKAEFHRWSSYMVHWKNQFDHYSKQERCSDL

| SMILES | AC50 | outcome |
| --- | --- | --- |
| O=C1c2c(O)ccc(Nc3ccc(CCO)cc3)c2C(=O)c2c([N+](=O)[O-])ccc(O)c21 | 1.91 µM (active) |  |
| CCOC(=O)C1=NOC(c2ccccc2)(c2ccccc2)C1 |  | inactive |
| S=C(NC1CCCCC1)NC1CCCCC1 | 17.2 µM (active) |  |
| CCCC(=O)OCCC(C)C |  | inactive |
| CCCCCCCCCCCCCC[N+](C)(C)C | 21.3 µM (active) |  |
| CCCCCCCCCCCC[N+](C)(C)C |  | inactive |
| c1ccc(Oc2ccccc2)cc1 |  | inactive |
| NC(=O)Cn1c(=O)cc(CCN2CCN(c3nccc4sccc34)CC2)c2ccc(F)cc21 |  | inactive |
| CCn1nc(C)c2c1C(=O)NCC(c1ccc(O)cc1)=N2 |  | inactive |

molecular target: rat Monoamine Oxidase, MAO-B, Central (MAOBC), Maob (gene 25750) (UniProt P19643); assay: NVS_ENZ_rMAOBC: NovaScreen (NVS) Enzymatic Assay for rat Monoamine Oxidase, MAO-B, Central (MAOBC) (AID 2283238)
How it was run: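 Compounds were first tested in duplicate at 25 uM against MAO-B from rat brain tissue; those passing the inhibition threshold were retested in concentration series up to 50 uM. Radiodetection by scintillation counting at 1.17 h, analysed against DMSO baseline.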

Sequence of rat Monoamine Oxidase, MAO-B, Central (MAOBC), Maob (gene 25750) (P19643 whole entry, looked up): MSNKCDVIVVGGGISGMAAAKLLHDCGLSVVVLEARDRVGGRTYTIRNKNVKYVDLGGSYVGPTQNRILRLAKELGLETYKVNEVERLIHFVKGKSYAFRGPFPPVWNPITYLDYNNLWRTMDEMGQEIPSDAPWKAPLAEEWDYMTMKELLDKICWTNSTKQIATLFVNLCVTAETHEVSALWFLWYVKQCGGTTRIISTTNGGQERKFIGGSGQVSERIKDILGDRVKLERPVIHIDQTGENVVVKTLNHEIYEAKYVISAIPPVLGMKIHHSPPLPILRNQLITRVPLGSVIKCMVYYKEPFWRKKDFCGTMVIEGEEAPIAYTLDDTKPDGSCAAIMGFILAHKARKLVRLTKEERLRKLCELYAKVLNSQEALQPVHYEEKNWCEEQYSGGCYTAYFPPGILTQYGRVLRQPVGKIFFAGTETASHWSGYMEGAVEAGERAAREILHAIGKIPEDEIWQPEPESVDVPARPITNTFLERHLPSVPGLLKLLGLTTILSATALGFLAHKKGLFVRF

| SMILES | outcome | AC50 |
| --- | --- | --- |
| Cc1cccc(C)c1O | inactive |  |
| CCc1ccc(CCOc2ccc(CC3SC(=O)NC3=O)cc2)nc1 (stereo not given) |  | 6 µM (active) |
| O=C(O)c1cccnc1 | inactive |  |
| Fc1ccccc1[C@@H](F)COC1CCC(Nc2ncnc3[nH]ncc23)CC1 (stereo not given in full) |  | 18.6 µM (active) |
| O=C(CCCCCCCCc1cccnc1)N1CCC(C=C(c2ccccc2)c2ccccc2)CC1 | inactive |  |
| CCOC(=O)C(C)Oc1ccc(Oc2nc3ccc(Cl)cc3o2)cc1 (stereo not given) | inactive |  |
| CC(O)CC(C)(C)O (stereo not given) | inactive |  |
| CCCOC(=O)c1cc(O)c(O)c(O)c1 | inactive |  |
| Cc1c(C)c2c(c(C)c1O)CCC(C)(COc1ccc(CC3SC(=O)NC3=O)cc1)O2 (stereo not given) |  | 25 µM (active) |
| O=c1ccc2ccccc2o1 |  | 12.5 µM (active) |
| CCOC(=O)[C@H](C)Oc1ccc(Oc2nc3ccc(Cl)cc3o2)cc1 |  | 1.57 µM (active) |
| CCCCCCCCCCCC[N+](C)(C)C |  | 9.12 µM (active) |
| CCC(C)(C)C1CCC(O)CC1 (stereo not given) | inactive |  |
| CS(=O)(=O)OCCCCOS(C)(=O)=O | inactive |  |
| Cc1ccc(C)c(C)c1 | inactive |  |
| Cc1ccc([N+](=O)[O-])cc1N |  | 14.7 µM (active) |
| NC(=O)N(O)[C@@H]1COc2cc(OCc3ccccc3)ccc21 |  | 12.2 µM (active) |
| CCCCCCCCOC(=O)c1cc(O)c(O)c(O)c1 | inactive |  |
| CCCCCC(C)OC(=O)COc1ccc(Cl)c2cccnc12 (stereo not given) | inactive |  |
| C=CN1CCCC1=O | inactive |  |
| CCc1cc(SCc2sc(-c3ccc(C(F)(F)F)cc3)nc2CN2CCN(c3ccc(OC)cc3)CC2)ccc1OCC(=O)O |  | 15 µM (active) |
| COC(=O)c1ccc(C(=O)OC)cc1 |  | 25 µM (active) |

molecular target: rat Monoamine Oxidase, MAO-B, Peripheral (MAOBP), Maob (gene 25750) (UniProt P19643); assay: NVS_ENZ_rMAOBP: NovaScreen (NVS) Enzymatic Assay for rat Monoamine Oxidase, MAO-B, Peripheral (MAOBP) (AID 2283242)
Sequence (P19643 whole entry, looked up): as above

| SMILES | outcome | AC50 |
| --- | --- | --- |
| O=C1NS(=O)(=O)c2ccccc21 | inactive |  |
| CC(C)(O)c1ccc(CNC(=O)c2cccnc2Oc2ccc3nonc3c2)cc1 | inactive |  |
| Fc1ccccc1[C@@H](F)COC1CCC(Nc2ncnc3[nH]ncc23)CC1 (stereo not given in full) |  | 7.67 µM (active) |
| NC(=Nc1ccccc1)Nc1ccccc1 | inactive |  |
| CCOC(=O)C(C)Oc1ccc(Oc2nc3ccc(Cl)cc3o2)cc1 (stereo not given) |  | 29.9 µM (active) |
| O=c1ccc2ccccc2o1 |  | 13.5 µM (active) |
| CCOC(=O)[C@H](C)Oc1ccc(Oc2nc3ccc(Cl)cc3o2)cc1 |  | 15.9 µM (active) |
| COC(=O)c1ccc(CNS(C)(=O)=O)cc1S(=O)(=O)NC(=O)Nc1nc(OC)cc(OC)n1 |  | 35.5 µM (active) |
| CCCCN1C(=O)[C@@H]([C@H](O)C2CCCCC2)NC(=O)C12CCN(Cc1ccc(Oc3ccc(C(=O)O)cc3)cc1)CC2 | inactive |  |
| CS(=O)(=O)OCCCCOS(C)(=O)=O | inactive |  |
| Cc1ccc([N+](=O)[O-])cc1N |  | 26.1 µM (active) |
| OCC(CO)(CBr)CBr | inactive |  |
| O=c1[nH]sc2ccccc12 |  | 19.2 µM (active) |
| CCc1cc(SCc2sc(-c3ccc(C(F)(F)F)cc3)nc2CN2CCN(c3ccc(OC)cc3)CC2)ccc1OCC(=O)O | inactive |  |
| CCCCCCC(C=O)=Cc1ccccc1 | inactive |  |
| CC1=C(/C=C/C(C)=C/C=C/C(C)=C/C(=O)O)C(C)(C)CCC1 | inactive |  |

system: rat Monoamine Oxidase, MAO-A, Central (MAOAC), gene 29253; assay: NVS_ENZ_rMAOAC: NovaScreen (NVS) Enzymatic Assay for rat Monoamine Oxidase, MAO-A, Central (MAOAC) (AID 2283243);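 also: potency refers to inhibition seen as signal drop below DMSO baseline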
How it was run: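 Inhibition of rat brain-derived MAO-A was read by scintillation counting after 1.5 h exposure. Compounds screened first at 25 uM in duplicate, then in dose series if active.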

| SMILES | outcome | AC50 |
| --- | --- | --- |
| CCOC(=O)C(C)Oc1ccc(Oc2nc3ccc(Cl)cc3o2)cc1 (stereo not given) | inactive |  |
| CCCCCCCCCCCCCC[N+](C)(C)C |  | 31.1 µM (active) |
| CCOC(=O)[C@H](C)Oc1ccc(Oc2nc3ccc(Cl)cc3o2)cc1 |  | 17.4 µM (active) |
| CCCCCCCCCCCC[N+](C)(C)C |  | 25 µM (active) |

molecular target: bovine Gamma-Aminobutyric Acid Type A Receptor BDZ, alpha 1 site (GABARa1), GABRA1 (gene 780973) (UniProt P08219); assay: NVS_LGIC_bGABARa1: NovaScreen (NVS) Ligand-Gated Ion Channel Assay for bovine Gamma-Aminobutyric Acid Type A Receptor BDZ, alpha 1 site (GABARa1) (AID 2283321)
How it was run: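 Radioligand competition binding on bovine cortical membranes, 0.75 h, filter-based scintillation counting. Primary single concentration 25 uM in duplicate; actives rerun in concentration-response to 50 uM max. Loss of signal fitted versus DMSO.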

Sequence of bovine Gamma-Aminobutyric Acid Type A Receptor BDZ, alpha 1 site (GABARa1), GABRA1 (gene 780973) (P08219 whole entry, looked up): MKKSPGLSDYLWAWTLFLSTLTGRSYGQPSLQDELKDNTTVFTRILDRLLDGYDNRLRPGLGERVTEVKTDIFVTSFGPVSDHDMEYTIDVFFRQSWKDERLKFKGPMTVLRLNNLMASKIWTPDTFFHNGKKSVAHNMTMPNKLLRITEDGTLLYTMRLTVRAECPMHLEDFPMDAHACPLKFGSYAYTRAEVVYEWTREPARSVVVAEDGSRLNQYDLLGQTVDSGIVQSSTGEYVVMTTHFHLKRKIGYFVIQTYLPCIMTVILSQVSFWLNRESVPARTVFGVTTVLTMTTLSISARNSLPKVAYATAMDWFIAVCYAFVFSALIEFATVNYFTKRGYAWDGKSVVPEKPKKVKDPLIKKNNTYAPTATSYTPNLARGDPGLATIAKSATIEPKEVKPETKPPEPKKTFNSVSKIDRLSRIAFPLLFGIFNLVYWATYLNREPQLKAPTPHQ

| SMILES | AC50 | outcome |
| --- | --- | --- |
| NC(=Nc1ccccc1)Nc1ccccc1 | 21.8 µM (active) |  |
| NC(=O)Cn1c(=O)cc(CCN2CCN(c3nccc4sccc34)CC2)c2ccc(F)cc21 | 4.48 µM (active) |  |
| Cc1cc(SC2=C(O)C[C@@](CCc3ccc(N)cc3)(C(C)C)OC2=O)c(C(C)(C)C)cc1CO | 22.6 µM (active) |  |
| CCn1nc(C)c2c1C(=O)NCC(c1ccc(O)cc1)=N2 |  | inactive |
